Measured values published in PubChem BioAssay.
Active and inactive are the calls of the source.

Assays:
[1] = tested on: Plasmodium falciparum Sir2 (PF13_0152, Sir2A); experiment: Plasmodium falciparum Sir2A binding compounds – biochemical, small-molecule microarray, 635 nm fluorescence, primary screen (AID 1098); settings: fluorescence 635 nm, higher = more signal;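 note: score merges spot fluorescence intensity with its signal-to-noise ratio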
[2] = probe aDKK1 binding to arrayed compounds – biochemical, biotinylated probe, 635/667 nm fluorescence, primary screen (AID 1099); settings: small-molecule microarray, higher = more signal;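 note: score merges 667nm spot fluorescence with signal to noise across triplicate slides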
[3] = probe aCHRDL2 binding to arrayed compounds – biochemical, biotinylated probe, 635/667 nm fluorescence, primary screen (AID 1100); settings: small-molecule microarray, higher = more signal
[4] = change in splice reporter luminescence, either direction, cell-based, HEK293, spliceosome inhibition project, primary screen (AID 1101); settings: HEK293 splicing luciferase reporter, 24 h, higher = more signal, called active from +8 up or from −8 down;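 note: HEK293 cells carrying a splicing-competent luciferase reporter gene; test concentration not given here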
[5] = target: Fibroblast growth factor 10 (Homo sapiens) (UniProt O15520); experiment: compounds binding fibroblast growth factor 10 – biochemical, small-molecule microarray, 635 nm fluorescence, primary screen (AID 1102); settings: FGF10 binding, fluorescence 635 nm, higher = more signal
Chain of Fibroblast growth factor 10 (Homo sapiens) (O15520 whole entry, looked up): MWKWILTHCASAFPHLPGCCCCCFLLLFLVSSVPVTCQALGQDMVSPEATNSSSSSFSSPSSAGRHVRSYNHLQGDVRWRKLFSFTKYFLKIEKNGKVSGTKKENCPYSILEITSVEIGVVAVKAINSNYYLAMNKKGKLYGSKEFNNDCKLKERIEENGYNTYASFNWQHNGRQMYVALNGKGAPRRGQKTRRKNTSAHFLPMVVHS

[6] = tested on: glycogen synthase kinase-3 (GSK3A per assay name; protocol says GSK3B); experiment: compounds binding glycogen synthase kinase-3 – biochemical, small-molecule microarray, 635 nm fluorescence, GSK3A, primary screen (AID 1103); settings: fluorescence 635 nm, higher = more signal; note: the record names both GSK3A and GSK3B
[7] = target: Epidermal growth factor receptor (Homo sapiens) (UniProt P00533); experiment: compounds binding epidermal growth factor receptor – biochemical, small-molecule microarray, 635 nm fluorescence, primary screen (AID 1104); settings: EGFR binding, higher = more signal;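 note: score merges 667 nm emission intensity with spot signal to noise over triplicate slides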
Chain of Epidermal growth factor receptor (Homo sapiens) (P00533 whole entry, looked up): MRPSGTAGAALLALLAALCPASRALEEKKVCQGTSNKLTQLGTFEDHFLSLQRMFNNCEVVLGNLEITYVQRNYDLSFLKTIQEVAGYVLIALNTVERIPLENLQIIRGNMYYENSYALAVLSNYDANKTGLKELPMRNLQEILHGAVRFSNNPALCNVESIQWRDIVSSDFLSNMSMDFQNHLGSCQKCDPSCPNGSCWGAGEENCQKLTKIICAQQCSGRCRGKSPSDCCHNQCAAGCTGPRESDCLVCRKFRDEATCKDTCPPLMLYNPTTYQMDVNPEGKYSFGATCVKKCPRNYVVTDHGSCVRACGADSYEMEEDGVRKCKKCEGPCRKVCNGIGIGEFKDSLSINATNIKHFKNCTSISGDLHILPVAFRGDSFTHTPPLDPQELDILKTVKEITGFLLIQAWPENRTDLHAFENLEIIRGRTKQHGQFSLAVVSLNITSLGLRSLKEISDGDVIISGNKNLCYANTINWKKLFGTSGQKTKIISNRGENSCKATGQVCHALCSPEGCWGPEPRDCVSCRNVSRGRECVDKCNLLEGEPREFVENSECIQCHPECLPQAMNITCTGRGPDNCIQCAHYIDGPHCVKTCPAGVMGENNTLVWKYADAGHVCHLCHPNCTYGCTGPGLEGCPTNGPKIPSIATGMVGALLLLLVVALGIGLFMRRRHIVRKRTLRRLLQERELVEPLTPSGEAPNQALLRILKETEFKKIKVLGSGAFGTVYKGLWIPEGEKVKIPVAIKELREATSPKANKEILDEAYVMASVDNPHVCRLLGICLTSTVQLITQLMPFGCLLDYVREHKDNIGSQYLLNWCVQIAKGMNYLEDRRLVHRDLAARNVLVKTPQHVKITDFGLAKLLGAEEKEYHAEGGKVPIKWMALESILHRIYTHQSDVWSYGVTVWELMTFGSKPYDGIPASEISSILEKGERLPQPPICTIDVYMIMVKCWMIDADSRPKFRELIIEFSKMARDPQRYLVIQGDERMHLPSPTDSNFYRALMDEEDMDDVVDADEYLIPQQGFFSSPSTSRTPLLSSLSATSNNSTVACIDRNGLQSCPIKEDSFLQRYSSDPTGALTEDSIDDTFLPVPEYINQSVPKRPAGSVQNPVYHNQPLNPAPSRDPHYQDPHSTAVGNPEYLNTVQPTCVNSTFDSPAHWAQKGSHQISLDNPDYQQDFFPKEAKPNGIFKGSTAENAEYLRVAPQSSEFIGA

[8] = target: Follistatin-related protein 3 (Homo sapiens) (UniProt O95633); experiment: compounds binding follistatin-related protein 3 – biochemical, small-molecule microarray, 635 nm fluorescence, primary screen (AID 1105); settings: FSTL3 binding, higher = more signal;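 note: score merges emission near 667 nm and signal to noise per printed spot across three slides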
Chain of Follistatin-related protein 3 (Homo sapiens) (O95633 whole entry, looked up): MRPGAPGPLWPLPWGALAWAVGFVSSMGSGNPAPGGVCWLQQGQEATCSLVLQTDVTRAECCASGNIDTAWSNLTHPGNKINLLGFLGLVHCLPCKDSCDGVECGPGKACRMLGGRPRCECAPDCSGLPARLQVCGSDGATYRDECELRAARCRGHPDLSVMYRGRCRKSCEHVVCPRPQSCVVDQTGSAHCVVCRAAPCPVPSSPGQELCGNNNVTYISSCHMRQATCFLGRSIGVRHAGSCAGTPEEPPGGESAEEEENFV

[9] = target: Dickkopf-related protein 1 (Homo sapiens) (UniProt O94907); experiment: small molecules binding DKK1 protein – biochemical, small-molecule microarray, 635 nm fluorescence scan, primary screen (AID 1106); settings: higher = more signal;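 note: score merges emission near 667 nm with signal to noise over three replicate slides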
Chain of Dickkopf-related protein 1 (Homo sapiens) (O94907 whole entry, looked up): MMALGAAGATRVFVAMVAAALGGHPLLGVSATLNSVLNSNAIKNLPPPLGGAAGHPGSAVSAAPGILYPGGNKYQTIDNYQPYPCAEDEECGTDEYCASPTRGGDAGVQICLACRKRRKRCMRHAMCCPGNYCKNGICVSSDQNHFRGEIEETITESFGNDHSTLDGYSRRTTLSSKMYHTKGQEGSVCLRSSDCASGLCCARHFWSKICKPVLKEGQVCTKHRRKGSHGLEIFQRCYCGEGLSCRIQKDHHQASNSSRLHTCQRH

[10] = tested on: Inhibin beta A chain (activin A); experiment: small molecules binding activin A – biochemical, small-molecule microarray, 635 nm fluorescence scan, primary screen (AID 1107); settings: INHBA, higher = more signal;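 note: mouse activin A protein probed at 4.33 µg/mL on printed slides; score merges bound-protein fluorescence near 667 nm with spot signal-to-noise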
[11] = tested on: Human papillomavirus type 1a protein E7 (residues 44-93); experiment: small molecules binding HPV E7 44-93 – biochemical, small-molecule microarray, residues 44-93, 635 nm fluorescence, primary screen (AID 1108); settings: fluorescence 635 nm, higher = more signal;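 note: E7 fragment applied at 1 µg/mL in TBST for 1 h at 4 C; score combines spot fluorescence with its signal to noise ratio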
[12] = hepatitis C replication reporter changes, two-sided – Huh7 cells, luciferase reporter, HCV replication inhibitor project, primary screen (AID 1109); settings: Huh7 HCV replicon luciferase reporter, 48 h; higher = more signal;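 note: huh7 hepatoma cells harbouring a luciferase neomycin HCV replicon reporter; luciferase luminescence as measure of HCV replicon replication; test concentration not given here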
[13] = target: Left-right determination factor 2 (Homo sapiens) (UniProt O00292); experiment: small molecules binding LEFTY2 protein – biochemical, small-molecule microarray, 635 nm fluorescence scan, primary screen (AID 1110); settings: higher = more signal
Chain of Left-right determination factor 2 (Homo sapiens) (O00292 whole entry, looked up): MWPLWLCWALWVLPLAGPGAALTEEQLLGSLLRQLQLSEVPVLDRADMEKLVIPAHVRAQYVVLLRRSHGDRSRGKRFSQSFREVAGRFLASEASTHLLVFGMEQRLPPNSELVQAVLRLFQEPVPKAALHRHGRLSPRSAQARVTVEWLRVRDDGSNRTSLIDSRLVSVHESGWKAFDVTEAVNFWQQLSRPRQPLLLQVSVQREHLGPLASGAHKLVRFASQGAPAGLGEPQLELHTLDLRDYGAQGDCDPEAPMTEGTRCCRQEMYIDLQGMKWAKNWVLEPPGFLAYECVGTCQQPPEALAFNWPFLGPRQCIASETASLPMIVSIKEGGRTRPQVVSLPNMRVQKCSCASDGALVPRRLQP

[14] = target: Calmodulin-1 (Homo sapiens) (UniProt P0DP23); experiment: small molecules binding calmodulin-1 with EGTA – biochemical, small-molecule microarray, Cy5-labelled CALM1, profiling panel (AID 1111); settings: Cy5-CALM1 binding fluorescence, higher = more signal;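 note: labelled calmodulin applied in Tris saline Tween buffer holding calcium plus EGTA and DTT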
[15] = target: Calmodulin-1 (Homo sapiens) (UniProt P0DP23); experiment: small molecules binding Ca-loaded calmodulin-1 – biochemical, small-molecule microarray, Cy5-labelled CALM1, plus calcium, artefact control for SMM control-protein annotation, profiling panel (AID 1112); settings: Cy5-CALM1 binding fluorescence, higher = more signal;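 note: score merges spot fluorescence with signal to noise from triplicate slides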
[16] = probe aWnt5a binding to arrayed compounds – biochemical, biotinylated probe, 635/667 nm fluorescence, primary screen (AID 1113); settings: small-molecule microarray, higher = more signal;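 note: score merges 667 nm fluorescence intensity with signal-to-noise per printed feature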
[17] = probe aShh binding to arrayed compounds – biochemical, biotinylated probe, 635/667 nm fluorescence, primary screen (AID 1114); settings: small-molecule microarray, higher = more signal;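 note: probe is biotin-labelled aShh protein from a stem cell growth factor screen; measures binding of labelled protein to compounds printed on the slide; score merges feature fluorescence at 667 nm with signal-to-noise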
[18] = probe aNog binding to arrayed compounds – biochemical, biotinylated probe, 635/667 nm fluorescence, primary screen (AID 1115); settings: small-molecule microarray, higher = more signal;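 note: probe is biotinylated aNog protein used at 0.15 µg/mL for 1 h at 4 C; z-score combines 667 nm fluorescence of each spot with its signal to noise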
[19] = target: Torsin-1A-interacting protein 1 (Homo sapiens) (UniProt Q5JTV8); experiment: compound microarray binding of lysate hLAP1 – cell lysate, small-molecule microarray, COS7 lysate, 635/667 nm fluorescence, primary screen (AID 1116); settings: 635 nm fluorescence, higher = more signal
Chain of Torsin-1A-interacting protein 1 (Homo sapiens) (Q5JTV8 whole entry, looked up): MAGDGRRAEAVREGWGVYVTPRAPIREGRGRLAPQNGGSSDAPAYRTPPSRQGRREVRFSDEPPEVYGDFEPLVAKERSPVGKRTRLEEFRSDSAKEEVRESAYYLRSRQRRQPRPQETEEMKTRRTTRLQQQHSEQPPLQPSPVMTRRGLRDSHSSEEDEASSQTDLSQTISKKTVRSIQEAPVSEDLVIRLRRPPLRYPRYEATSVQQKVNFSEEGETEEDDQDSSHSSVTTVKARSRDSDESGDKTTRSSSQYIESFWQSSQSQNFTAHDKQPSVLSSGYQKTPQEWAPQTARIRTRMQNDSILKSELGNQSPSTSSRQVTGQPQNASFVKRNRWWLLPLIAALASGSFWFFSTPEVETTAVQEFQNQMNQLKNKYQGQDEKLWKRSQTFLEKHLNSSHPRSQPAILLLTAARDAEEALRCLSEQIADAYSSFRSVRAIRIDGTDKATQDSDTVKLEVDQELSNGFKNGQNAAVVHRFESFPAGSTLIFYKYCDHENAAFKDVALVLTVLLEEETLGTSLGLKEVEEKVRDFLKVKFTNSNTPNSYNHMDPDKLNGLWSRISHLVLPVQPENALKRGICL

[20] = target: Alpha-bungarotoxin (Bungarus multicinctus) (UniProt P60615); experiment: compounds binding labelled alpha-BTX control protein – biochemical, small-molecule microarray, Alexa647 label, 635/667 nm fluorescence, artefact control for SMM control protein annotation, profiling panel (AID 1117); settings: alpha-BTX-A647 binding fluorescence, higher = more signal
Chain of Alpha-bungarotoxin (Bungarus multicinctus) (P60615 whole entry, looked up): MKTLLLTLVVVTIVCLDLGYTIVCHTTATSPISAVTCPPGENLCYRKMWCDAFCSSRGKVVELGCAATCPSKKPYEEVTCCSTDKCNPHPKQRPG

**Q.** With `COc1cc2c(cc1O)C(c1cccs1)N(Cc1sc3ccccc3c1Cl)CC2` (stereo not given) as the compound, how does the composite z-score [1] read?
**A.** 1.33

**Q.** What about the composite z-score [2] of the same compound?
**A.** 0.525

**Q.** What about the composite z-score [3] of the same compound?
**A.** 0.179

**Q.** What about the z-score [4] of the same compound?
**A.** -0.861 (inactive)

**Q.** And the composite z-score [5]?
**A.** 1.46

**Q.** What about the composite z-score [6] of the same compound?
**A.** 1.36

**Q.** What about the composite z-score [7] of the same compound?
**A.** 0.495

**Q.** What about the composite z-score [8] of the same compound?
**A.** 1.41

**Q.** What about the composite z-score [9] of the same compound?
**A.** 0.726

**Q.** What about the composite z-score [10] of the same compound?
**A.** 0.816

**Q.** What about the composite z-score [11] of the same compound?
**A.** 1.48

**Q.** What about the z-score [12] of the same compound?
**A.** -1.7

**Q.** And the composite z-score [13]?
**A.** 0.659

**Q.** What about the composite z-score [14] of the same compound?
**A.** 1.66

**Q.** What about the composite z-score [15] of the same compound?
**A.** 0.334

**Q.** What about the composite z-score [16] of the same compound?
**A.** -0.0345

**Q.** And the composite z-score [17]?
**A.** 0.199

**Q.** And the composite z-score [18]?
**A.** 0.593

**Q.** What about the composite z-score [19] of the same compound?
**A.** 1.33

**Q.** And the composite z-score [20]?
**A.** 1.87

**Q.** What does the source list for `COc1cc(NN2C(C(O)C3CCCCC3)C=CC3C(=O)N(c4ccccc4)C(=O)C32)cc(OC)c1OC` (stereo not given)?
**A.** composite z-score [1]: 1.11; composite z-score [2]: 0.946; composite z-score [3]: 1.43; z-score [4]: -0.983 (inactive); composite z-score [5]: 0.448; composite z-score [6]: 0.893; composite z-score [7]: -0.455; composite z-score [8]: 0.722; composite z-score [9]: -1.37; composite z-score [10]: 0.591; composite z-score [11]: 1.05; z-score [12]: -1.1; composite z-score [13]: -0.79; composite z-score [14]: 2.13; composite z-score [15]: 1.23; composite z-score [16]: 0.141; composite z-score [17]: -0.11; composite z-score [18]: 0.658; composite z-score [19]: 1.5; composite z-score [20]: 1.98

**Q.** What does the source list for `C=CCNC(=O)[C@H]1[C@@H]2C(=O)O[C@@H](c3ccccc3)[C@@H](c3ccccc3)N2[C@@H](c2ccc(OCCO)cc2)[C@]12C(=O)Nc1ccc(C#CCNC(N)=O)cc12`?
**A.** composite z-score [1]: 1.2; composite z-score [2]: 0.867; composite z-score [3]: 1.05; z-score [4]: -0.595 (inactive); composite z-score [5]: 1.13; composite z-score [6]: 0.332; composite z-score [7]: -0.471; composite z-score [8]: 0.65; composite z-score [9]: 0.0352; composite z-score [10]: 0.624; composite z-score [11]: 0.0863; z-score [12]: -0.587; composite z-score [13]: 0.192; composite z-score [14]: 1.41; composite z-score [15]: 1.15; composite z-score [16]: -0.0009; composite z-score [17]: 0.163; composite z-score [18]: 0.85; composite z-score [19]: 0.311; composite z-score [20]: 2.07

**Q.** With `O=c1cccc(-c2ccc(F)cc2)o1` as the compound, how does the composite z-score [1] read?
**A.** 0.347

**Q.** And the composite z-score [2]?
**A.** 0.328

**Q.** What about the composite z-score [3] of the same compound?
**A.** -0.3

**Q.** What about the z-score [4] of the same compound?
**A.** 0.362 (inactive)

**Q.** And the composite z-score [5]?
**A.** 0.948

**Q.** What about the composite z-score [6] of the same compound?
**A.** 0.716

**Q.** What about the composite z-score [7] of the same compound?
**A.** 0.444

**Q.** What about the composite z-score [8] of the same compound?
**A.** 0.74

**Q.** And the composite z-score [9]?
**A.** 0.399

**Q.** What about the composite z-score [10] of the same compound?
**A.** 0.457

**Q.** And the composite z-score [11]?
**A.** -0.399

**Q.** What about the z-score [12] of the same compound?
**A.** -0.228

**Q.** What about the composite z-score [13] of the same compound?
**A.** 0.55

**Q.** What about the composite z-score [14] of the same compound?
**A.** -0.236

**Q.** What about the composite z-score [15] of the same compound?
**A.** -0.33

**Q.** And the composite z-score [16]?
**A.** -0.1

**Q.** And the composite z-score [17]?
**A.** 0.216

**Q.** And the composite z-score [18]?
**A.** 0.0416

**Q.** And the composite z-score [19]?
**A.** -0.184

**Q.** What about the composite z-score [20] of the same compound?
**A.** 0.241

**Q.** With `C=C/C=C/[C@@H]1C(=C)CN([C@@H](Cc2ccccc2)C(=O)OC)[C@H]1[C@@H](O)Cc1ccccc1` as the compound, how does the composite z-score [1] read?
**A.** 0.742

**Q.** What about the composite z-score [2] of the same compound?
**A.** -0.369

**Q.** And the composite z-score [3]?
**A.** -0.186

**Q.** What about the z-score [4] of the same compound?
**A.** 0.844 (inactive)

**Q.** And the composite z-score [5]?
**A.** 0.716

**Q.** What about the composite z-score [6] of the same compound?
**A.** 0.754

**Q.** What about the composite z-score [7] of the same compound?
**A.** -0.08

**Q.** And the composite z-score [8]?
**A.** 0.509

**Q.** What about the composite z-score [9] of the same compound?
**A.** 0.473

**Q.** What about the composite z-score [10] of the same compound?
**A.** 1.2

**Q.** And the composite z-score [11]?
**A.** 1.17

**Q.** And the z-score [12]?
**A.** -0.622

**Q.** And the composite z-score [13]?
**A.** 0.201

**Q.** What about the composite z-score [14] of the same compound?
**A.** 0.241

**Q.** What about the composite z-score [15] of the same compound?
**A.** -0.547

**Q.** What about the composite z-score [16] of the same compound?
**A.** -0.107

**Q.** And the composite z-score [17]?
**A.** -0.138

**Q.** And the composite z-score [18]?
**A.** 0.0924

**Q.** What about the composite z-score [19] of the same compound?
**A.** 0.309

**Q.** And the composite z-score [20]?
**A.** 0.325
